Experiment [1] deals with Staphylococcus aureus. The experiment is described as follows: Antibacterial activity against Staphylococcus aureus MRSA ATCC 43300 (CO-ADD:GP_020); MIC in CAMBH media using NBS plates, by Resazurin F(560/590). The format is functional. The settings on record: Concentration 20 uM, ASSAY_TEST Inhibition of Bacterial Growth, detection method Resazurin, Fluorescence (ex560/em590), MEDIA CAMHB, plate type 384well, CORNING #3640, time 18 hr. For orientation: Resazurin is reduced to fluorescent resorufin, in cell work by metabolically active cells.

For experiment [2], the system named is Acinetobacter baumannii. The experiment is described as follows: Antibacterial activity against Acinetobacter baumannii ATCC 19606 (CO-ADD:GN_034); MIC in CAMBH media using NBS plates, by Resazurin F(560/590). It counts as functional. The settings on record: Concentration 20 uM, ASSAY_TEST Inhibition of Bacterial Growth, detection method Resazurin, Fluorescence (ex560/em590), MEDIA CAMHB, plate type 384well, CORNING #3640, time 18 hr.

The test system of experiment [3] is Escherichia coli. Nature of the experiment: Antibacterial activity against Escherichia coli ATCC 25922 (CO-ADD:GN_001); MIC in CAMBH media using NBS plates, by Resazurin F(560/590). It counts as functional. The note with it: Concentration 20 uM, ASSAY_TEST Inhibition of Bacterial Growth, detection method Resazurin, Fluorescence (ex560/em590), MEDIA CAMHB, plate type 384well, CORNING #3640, time 18 hr.

For experiment [4], the system named is Klebsiella pneumoniae. The settings on record: Concentration 20 uM; ASSAY_TEST Inhibition of Bacterial Growth; detection method Absorption (OD600); MEDIA CAMHB; plate type 384well; NBS; CORNING #3640; time 18 hr.
Experiment [5] concerns Candida albicans. The note with it: 20 µM.
Experiment [6] relates to Cryptococcus neoformans. The settings on record: Concentration 20 uM; ASSAY_TEST Inhibition of Fungal Growth; detection method Resazurin; Absorption (OD600-OD570); plate type 384well; NBS; CORNING #3640.

For part of these data: Entries with a potency or affinity are not part of this list.

For `COc1ccn(C2CCCCO2)c(=O)n1` (stereo not given), the Inhibition (as a rule, the change of the read-out against control, counted positive when it falls) is 1.35% in experiment [1]; -10.23% in experiment [2]; 3.33% in experiment [3]; 6.04% in experiment [4]; 0.65% in experiment [5]; -5.3% in experiment [6].

In the case of `O=C(Nc1cccc([N+](=O)[O-])c1)c1cccc(C(=O)Nc2cccc([N+](=O)[O-])c2)c1`, the Inhibition in experiment [1] was -2.9%; in experiment [2], 3.66%; in experiment [3], 1.98%; in experiment [4] it was 5.84%; in experiment [5] it was -0.13%; in experiment [6], 37.96%.

On to `CC(C)(C)N1CCC1CN` (stereo not given), for which the Inhibition in experiment [1] was 2.17%; in experiment [2] it was -8.31%; in experiment [3] it was 10.97%; in experiment [4], 10.11%; in experiment [5], 3.04%; in experiment [6], -5.34%.

`C#CCNc1ccc(C(=O)OCC)cc1`: the Inhibition in experiment [1] was 7.69%; in experiment [2], 8.65%; in experiment [3] it was -0.61%; in experiment [4], 11.49%; in experiment [5], 5%; in experiment [6] it was -3.8%.

On to `NS(=O)(=O)c1ccc(NC2(C(=O)O)CCCC2)cc1`, for which the Inhibition was 11.74% in experiment [1]; 13.36% in experiment [2]; -10.3% in experiment [3]; 11.38% in experiment [4]; 4.41% in experiment [5]; 18.42% in experiment [6].

Regarding `CC(C)N(C(=O)c1cccc([N+](=O)[O-])c1)C(C)C`, the Inhibition in experiment [1] was 9.59%; in experiment [2], -13.76%; in experiment [3], 4.26%; in experiment [4], 0.52%; in experiment [5], 0.26%; in experiment [6] it was -4.03%.

As to `CC(=O)Nc1ccc(S(=O)(=O)N=S(C)C)cc1`, the Inhibition in experiment [1] is 11.09%; in experiment [2] it was 5.41%; in experiment [3], 5.54%; in experiment [4], 15.05%; in experiment [5] it was 3.87%; in experiment [6], -12.86%.

In the case of `Cc1nn(-c2ccccc2)c2c1C(c1ccc([N+](=O)[O-])cc1)C(C#N)=C(N)O2` (stereo not given), the Inhibition in experiment [1] is 11.47%; in experiment [2], 2.7%; in experiment [3] it was 1.25%; in experiment [4], 12.44%; in experiment [5], -1.55%; in experiment [6], -5.09%.

As for `COc1ccc2c(c1)CCN1C2CCN2C(=O)CCC21` (stereo not given), the Inhibition in experiment [1] is -11.91%; in experiment [2] it was -4.71%; in experiment [3], -9.16%; in experiment [4] it was 7.62%; in experiment [5], 3.14%; in experiment [6] it was -4.03%.

Turning to `NC(=O)c1ncn2c(=O)n(CCCl)nnc12` [MITOZOLOMIDE], the Inhibition in experiment [1] was -4.1%; in experiment [2], 10.43%; in experiment [3], 3.54%; in experiment [4], 6.17%; in experiment [5] it was 2.26%; in experiment [6], -10.87%.

Turning to `Cc1cc(=O)[nH]c(N)n1`, the Inhibition is 9.55% in experiment [1]; -6.26% in experiment [2]; 2.4% in experiment [3]; 1.73% in experiment [4]; 3.77% in experiment [5]; -0.62% in experiment [6].

As to `O=C(O)/C=C\C(=O)Nc1nccs1`, the Inhibition in experiment [1] is 6.29%; in experiment [2], -13.11%; in experiment [3] it was 4.99%; in experiment [4], 25.17%; in experiment [5], 0.91%; in experiment [6], -1.21%.

Regarding `CC(C)(CO)N1CCN(C(S)=Nc2ccccc2)CC1`, the Inhibition in experiment [1] was -0.05%; in experiment [2], 2.01%; in experiment [3], -1.36%; in experiment [4], 29.13%; in experiment [5] it was 8.13%; in experiment [6], -5.08%.

`CSc1ccc(NC(=O)Nc2ccccc2C(N)=O)cc1`: the Inhibition worked out at 16.3% in experiment [1]; 11.66% in experiment [2]; 11.12% in experiment [3]; 15.39% in experiment [4]; 4.24% in experiment [5]; 3.99% in experiment [6].

`CN1CCN(C(=O)/C=C/c2ccc([N+](=O)[O-])o2)CC1`: the Inhibition in experiment [1] is 14.1%; in experiment [2] it was 5.92%; in experiment [3], -7.59%; in experiment [4], 6.31%; in experiment [5], 3.54%; in experiment [6] it was 10.04%.

For the compound `O=C(O)C1=NN(c2cc(Cl)c(S(=O)(=O)O)cc2Cl)C(=O)C1`, the Inhibition in experiment [1] was 10.8%; in experiment [2], 12.97%; in experiment [3], 19.15%; in experiment [4] it was 14.41%; in experiment [5], 2.3%; in experiment [6], -14.45%.

Consider `C#Cc1cccc(NC(=O)c2ccc(Cl)cc2Cl)c1`, for which the Inhibition in experiment [1] is 1.84%; in experiment [2], -16.25%; in experiment [3], 7.38%; in experiment [4], 6.81%; in experiment [5], 7.69%; in experiment [6] it was -7.06%.

As to `NC(=O)c1cc2c3ccccc3ccn2c1-c1ccccc1`, the Inhibition in experiment [1] was 8.37%; in experiment [2], -5.02%; in experiment [3], 3.37%; in experiment [4], 9.25%; in experiment [5] it was 6.45%; in experiment [6] it was -9.75%.

With `NC(=O)N/N=C1\CC2CC1C1C=CCC21` (stereo not given), the Inhibition in experiment [1] is 5.27%; in experiment [2], -14.41%; in experiment [3], 8.37%; in experiment [4], 17.34%; in experiment [5] it was -2.08%; in experiment [6], -9.13%.

In the case of `Cc1c(Cl)cccc1NC(=O)CC1Sc2ccccc2NC1=O` (stereo not given), the Inhibition in experiment [1] was 7.76%; in experiment [2], 13.12%; in experiment [3], -17.77%; in experiment [4], 3.05%; in experiment [5] it was 8.03%; in experiment [6], 45.43%.

Regarding `Nc1ccc(Oc2ccc(N)c([N+](=O)[O-])c2)cc1[N+](=O)[O-]`, the Inhibition in experiment [1] is 19.29%; in experiment [2], -5.09%; in experiment [3] it was 4.4%; in experiment [4] it was 9.85%; in experiment [5] it was 10.1%; in experiment [6], -3.81%.

On to `CCCn1cnc2c(S)nc(N)nc21`, for which the Inhibition in experiment [1] was 0.53%; in experiment [2] it was -16.82%; in experiment [3], 10%; in experiment [4], 2.88%; in experiment [5], -1.47%; in experiment [6], -9.79%.

Turning to `C=CCNC(=S)N1CCN(c2ccccc2Cl)CC1`, the Inhibition in experiment [1] was 6.69%; in experiment [2], 9.34%; in experiment [3], -14.86%; in experiment [4] it was 17.35%; in experiment [5], 32.7%; in experiment [6] it was -0.57%.

As to `CCOc1nc(OCC)c2cnn(C)c2n1`, the Inhibition in experiment [1] was 17.13%; in experiment [2], -11.25%; in experiment [3], 5.79%; in experiment [4] it was 6.34%; in experiment [5] it was 3.82%; in experiment [6], -3.08%.

For the compound `CC(C)Oc1ccc(C(=O)O)cc1`, the Inhibition was 3.26% in experiment [1]; -8.45% in experiment [2]; 5.58% in experiment [3]; 15.4% in experiment [4]; 24.9% in experiment [5]; -0.99% in experiment [6].

(Values after ChEMBL document CHEMBL4296182, “CO-ADD screening of NIH NCI Diversity Set V”.)
